High-throughput results deposited in PubChem BioAssay by National Center for Advancing Translational Sciences (NCATS).
A selection: hits, their analogues and other compounds. The true share with any hit is near 8.1%.
KB-3-1 tox: kills parental KB-3-1 adenocarcinoma cells. KB-3-1 viability, CellTiter-Glo ATP luminescence, 72 h. Potency, µM (top dose mostly 46.1 µM), actives largely listed as cytotoxic. hit rate 1.4% among 400,000. AID 1347075; also: % is scaled to controls: 0 for no effect and ±100 for the full control effect; nearly all actives have a fitted effect of over 60% in size
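72 h, 37 °C compound treatment of KB-3-1 parental cells; CellTiter-Glo added, 10 min, luminescence read. Data corrected against DMSO-only plates and normalized before curve fitting.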
MCF10A rerep: induces DNA re-replication in MCF 10a normal breast cells; hit rate 2.9% among 350,000; Potency, µM (top dose mostly 46.1 µM), for the others: at the top dose activity, positive = re-replication, hits mostly activators; MCF 10A DNA re-replication, Hoechst nuclear intensity, 48 h; also: % of control where 0% means no effect; nearly all actives have a fitted effect of over 50% in size
ELG1 repair inh: inhibitors of ELG1-dependent DNA repair in HEK293T cells; HEK293T ELG1-luciferase reporter, luminescence, 16 h; DNA damage induced by 5-fluorouridine; Potency, µM (series often up to 46.1 µM), for inactives: at the highest dose activity change, negative = inhibition, actives largely listed as inhibitors; hit rate 2.3% among 330,000; AID 504467; also: % is scaled to controls: 0 for no effect and ±100 for the full control effect; nearly all actives have a fitted effect of over 55% in size
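DMSO vehicle served as the neutral condition. Each well held 2,000 cells given 5-fluorouridine plus compound; after 16 hr at 37 °C/5% CO2, ONE-Glo was added and luciferase measured 30 min later.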
SW480 rerep: DNA re-replication induction in SW480 cells | SW480 DNA re-replication, Hoechst DNA content imaging, 48 h | Potency, µM (doses to about 46.1 µM), inactives show top-dose re-replication activation, actives largely listed as activators | hit rate 1.8% among 340,000; also: % of control where 0% means no effect; nearly all actives have a fitted effect of over 55% in size
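Hoechst fluorescence of nuclei (405 nm excitation, 500-530 nm emission) measured by plate-scanning imager after 48 hr compound exposure at 37 C; re-replication scored as increased number of nuclei with elevated intensity.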
KB-V1 MDR tox: KB-V1 MDR subline cytotoxicity | KB-V1 MDR cells viability, CellTiter-Glo, 72 h | Potency, µM (doses to about 46.1 µM), usual class: cytotoxic | hit rate 3.4% among 400,000; also: % is scaled to controls: 0 for no effect and ±100 for the full control effect; nearly all actives have a fitted effect of over 60% in size
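Cells of the MDR subline KB-V1 are plated, dosed with compound at multiple concentrations, and incubated 72 h at 37 degrees C; CellTiter-Glo is then added and luminescence read after 10 min.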
Starred values were filed as active, the others as inactive; i = inactive; ? = inconclusive; . = no result given. Calls follow the shape of the dose curve; as a rule, active = well fitted curve in the direction sought with a large enough effect; inconclusive = small, poorly fitted or top-dose-only effect, or another doubt; inactive = no such curve, though single readings can be large; an effect the other way counts as inactive or inconclusive. Potency is read from the fitted curve at half-maximal effect.

SMILES	KB-3-1 tox	MCF10A rerep	ELG1 repair inh	SW480 rerep	KB-V1 MDR tox
CCOc1ccc(-c2cccc(NS(=O)(=O)c3ccccc3C(F)(F)F)c2)nn1	i	.	.	.	i
CCOc1ccc(CCNC(=O)CSc2nnnn2-c2ccccc2Cl)cc1OCC	i	.	.	.	?
CC(=O)c1c(C)[nH]c(C(=O)Nc2ccc(C)c(S(=O)(=O)N(C)C)c2)c1C	i	1%	?	-17%	i
COc1ccc(N2CCN(C(=O)c3ccc4c(c3)OCO4)CC2)cc1	i	?	7%	-4%	21µM*
COc1ccc(N(CC(=O)NCCc2ccccc2)C(=O)c2csnn2)cc1	i	-25%	?	?	i
COc1ccc(C2C(C(=O)c3ccc(C)o3)=C(O)C(=O)N2c2cc(C)on2)cc1OC (stereo unspecified)	i	6%	-4%	-6%	i
Cc1[nH]c2ccccc2c1C(=O)CSC(=S)N(C)C1CCCCC1	i	13%	?	16%	i
COc1ccc(-c2sc3cc(OC)c(OC)cc3c2C#CC(C)(C)O)cc1	i	?	?	-1%	i
Cc1ccc(S(=O)(=O)N2CCN(c3ncnc4scc(-c5ccccc5)c34)CC2)cc1	?	?	?	3%	7.3µM*
NC1CCN(c2cccc(Cl)n2)CC1	.	2%	.	-2%	.
OC(c1ccc(Cl)c(Cl)c1)c1ncc(-c2ccccc2F)[nH]1 (stereo unspecified)	i	.	.	.	i
Cc1occc1C(=O)N/N=C/c1ccc2c(c1)OCO2	15µM*	3%	?	2%	7.3µM*
Cc1ccc(C)c(Nc2nc3nonc3nc2Nc2cccc(C)c2C)c1	21µM*	.	.	.	?
N=c1c(C(=O)NCc2ccc(F)cc2)cc2c(=O)n3ccccc3nc2n1CCCN1CCOCC1	i	2.8µM*	3%	?	i
Cc1cc(C)cc(C(=O)OCC(=O)Nc2ncccn2)c1	i	-1%	13%	-12%	i
COc1ccc(-c2nc3ccccc3o2)cc1NC(=O)COc1ccc(C)c(C)c1	5.8µM*	.	.	.	?
O=C(NC1CCCCC1)C(c1ccccc1)N(C(=O)c1cccs1)c1ccc2c(c1)OCO2 (stereo unspecified)	i	-6%	4%	1.3µM*	?
Cc1ccc(C=Nc2ccccc2C(=O)Nc2ccccc2)cc1	i	?	?	-1%	i
Cc1cccc(NS(=O)(=O)c2ccc3c(c2)CCN3C(=O)C2CC2)c1C	i	.	.	.	i
Clc1ccc(C2Nc3ccccc3-n3cccc32)cc1 (stereo unspecified)	i	16µM*	?	?	i
CCOCCCn1c(SCC(=O)NCc2ccco2)nc2c(sc3ccccc32)c1=O	i	12%	16µM*	-7%	i
O=C1CCc2cc(Cl)c(S(=O)(=O)Nc3ccc(Cl)c(Cl)c3)cc2N1	i	.	.	.	i
COc1cc(/C=N/Nc2nncn2/N=C/c2ccc(O)c(OC)c2)ccc1O	i	-5%	?	0%	23µM*
Cc1ccc(S(=O)(=O)N2CCN(C(=O)c3ccc(N4CCCC4)c([N+](=O)[O-])c3)CC2)cc1	i	2%	?	?	?
Cn1ncc2c(Nc3ccccc3Cl)nc(Cl)nc21	i	24%	13%	-7%	i
SMILES	KB-3-1 tox	MCF10A rerep	ELG1 repair inh	SW480 rerep	KB-V1 MDR tox
Oc1ccc(Oc2ccc3c(C(F)(F)F)cc(C(F)(F)F)nc3n2)cc1	i	?	18µM*	?	i
Cc1cc(C)c2c(N)c(C(=O)N/N=C/c3cccs3)sc2n1	?	18µM*	?	?	i
COC1CC(NC(C)=O)C(OC(=O)c2ccccc2)C(CBr)O1 (stereo unspecified)	i	.	.	.	i
CC1(C(=O)NS(=O)(=O)c2ccc(C#N)cc2)CCN1C(=O)Cc1ccsc1 (stereo unspecified)	i	.	.	.	i
Cc1ccc(S(=O)(=O)N2CCOCC2)cc1C(=O)NCCN1C(=O)S/C(=C\c2ccccc2Cl)C1=O	?	8%	21µM*	0%	?
c1ccc(Oc2nc(-c3ccccn3)nc3ccccc23)cc1	?	?	?	21µM*	i
OCCNc1nc(-c2cccnc2)nc2ccccc12	i	?	0%	-5%	i
Cc1ccc(-c2cc(NC(=O)c3ccccc3Cl)on2)cc1	i	.	.	.	i
Fc1ccc(-c2nc3c(Cl)cc(C(F)(F)F)cn3c2Cc2cccc(Cl)c2)cc1	23µM*	.	.	.	i
COc1cc2c(cc1OC)CN(c1ccc([N+](=O)[O-])cc1C#N)CC2	i	13%	?	-5%	i
COc1ccc(CN2C(=O)c3cccc4cccc2c34)cc1F	i	21µM*	0%	?	?
COc1ccc(CNC(=O)c2cc3c(=O)n4cccc(C)c4nc3n(CC3CCCO3)c2=N)cc1 (stereo unspecified)	i	8.2µM*	-3%	4.1µM*	i
O=S1(=O)CCN(C2CCCC2)CC1	i	.	.	.	i
Cc1ccc2ncc(C)c(C)c2c1	i	.	.	.	i
COc1ccccc1Nc1nc(-c2sc(NC(=O)CC(C)C)nc2C)cs1	?	61%	?	?	i
O=C(N[C@@H](Cc1ccccc1)C(=O)NC1CCCCCC1)c1ccco1	?	-4%	?	1%	5.2µM*
Cc1occc1C(=O)Nc1ccc(OCc2ccccc2)cc1	i	16%	1%	0%	16µM*
CCC(C)Nc1c2c(nc3c(-c4ccccc4)c(C)nn13)CCC2 (stereo unspecified)	i	?	-30%	2%	9.2µM*
COc1ccccc1N1CCN(C(=O)c2ccc3nc(-c4ccco4)c(-c4ccco4)nc3c2)CC1	?	23µM*	7.3µM*	?	23µM*
O=C(CSc1nc2cc3ccccc3cc2[nH]1)Nc1cccc(C(F)(F)F)c1	i	.	.	.	i
O=C(NCCc1c[nH]c2ccccc12)C(=O)NCC1OCCCN1S(=O)(=O)c1cc(F)ccc1F (stereo unspecified)	i	23%	21µM*	-22%	i
Cc1ccnc(NC(=O)c2ccc3c(c2)OCO3)c1	16µM*	0%	?	-19%	18µM*
O=C(COC(=O)c1ccc(O)cc1)NC1CCCCCCC1	i	.	.	.	i
Cc1cc(NS(=O)(=O)c2ccccc2)c(C)c(Cl)c1O	?	-1%	?	3%	21µM*
O=C(NNC(=O)C1CCN(Cc2ccc(F)cc2Cl)CC1)Nc1ccc([N+](=O)[O-])cc1	i	?	?	?	i
